This excerpt belongs to a sample that is enriched for hits.
HT1080-NT tox: qHTS for induction of synthetic lethality in tumor cells producing 2HG: qHTS for the HT-1080-NT fibrosarcoma cell line; HT-1080-NT fibrosarcoma viability, CellTiter-Glo ATP luminescence, 48 h; Potency, µM (series often up to 46.1 µM), inactives show top-dose activity, negative = less viability, usual class: cytotoxic; actives 1.6% (n = 360,000);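 further: NT is the 2HG producing partner of a matched IDH1 knockdown line; potency means the concentration at half of the fitted maximal effect; 0% = DMSO-treated cells and -100% = media-only wells without cells; nearly all actives have a fitted effect of over 55% in size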
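Fibrosarcoma NT cells, 750 per well in 5% FBS RPMI, were exposed to compound for 48 hours. Viability: CellTiter-Glo luminescence.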
12-LOX inh: Primary qHTS assay for inhibitors of human arachidonate 12S-lipoxygenase (ALOX12): Round 2. Polyunsaturated fatty acid lipoxygenase ALOX12 (Homo sapiens), P18054. purified 12hLO, xylenol orange hydroperoxide absorbance. Potency, µM (top dose mostly 108 µM), for the others: at the highest dose activity change, negative = inhibition, actives largely listed as inhibitors. actives 1.1% (n = 580,000). AID 1671190, 2021; further: potency means the concentration at half of the fitted maximal effect
Target sequence (P18054 whole entry, looked up): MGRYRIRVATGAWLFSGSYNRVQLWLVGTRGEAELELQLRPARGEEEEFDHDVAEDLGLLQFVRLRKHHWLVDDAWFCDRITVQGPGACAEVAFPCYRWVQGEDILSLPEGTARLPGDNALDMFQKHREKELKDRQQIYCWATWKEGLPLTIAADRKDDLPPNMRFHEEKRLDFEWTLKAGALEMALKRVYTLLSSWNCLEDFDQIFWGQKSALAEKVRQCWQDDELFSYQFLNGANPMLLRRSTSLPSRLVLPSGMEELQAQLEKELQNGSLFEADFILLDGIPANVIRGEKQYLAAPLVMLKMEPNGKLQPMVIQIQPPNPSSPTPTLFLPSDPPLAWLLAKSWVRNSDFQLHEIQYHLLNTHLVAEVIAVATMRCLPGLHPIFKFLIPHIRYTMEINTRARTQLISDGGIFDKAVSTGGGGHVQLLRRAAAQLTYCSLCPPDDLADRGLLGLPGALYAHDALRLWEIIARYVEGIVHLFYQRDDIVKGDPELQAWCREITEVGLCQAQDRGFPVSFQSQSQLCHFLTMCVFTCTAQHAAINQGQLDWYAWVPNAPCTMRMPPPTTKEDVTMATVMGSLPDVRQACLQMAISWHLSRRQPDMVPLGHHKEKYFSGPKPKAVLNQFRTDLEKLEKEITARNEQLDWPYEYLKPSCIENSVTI
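Hydroperoxide product was detected by ferrous iron/xylenol orange as the 573 to 405 nm absorbance ratio. Arachidonic acid at 40 uM (final) was turned over for 30 min at room temperature by 150 nM human 12hLO, pH 7.0 Hepes buffer, after 15 min compound preincubation.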
TDP1 cell CPT: qHTS for Inhibitors of human tyrosyl-DNA phosphodiesterase 1 (TDP1): qHTS in cells in presence of CPT | Potency, µM (titrated, usually from 46.2 µM), for the others: at the highest dose activity change, negative = growth inhibition, usual class: inhibitors | chicken DT40 Tdp1-/-;hTDP1 cells + 20 nM CPT, ATP luminescence, 48 h | AID 686979, 2013 | actives 12% (n = 420,000); further: potency means the concentration at half of the fitted maximal effect; nearly all actives have a fitted effect of over 55% in size
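Chicken DT40 Tdp1-/- cells complemented with human TDP1, 400 cells/well, exposed to compounds plus 20 nM camptothecin for at least 48 h at 37 C; viability read as ATP content by CellTiter-Glo luminescence.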
IL1B secr inh: qHTS for Inhibitors of Inflammasome Signaling: IL-1-beta AlphaLISA Primary Screen; THP-1 LPS/ATP IL-1B secretion, AlphaLISA, 16 h; hits give low values; actives 4.7% (n = 360,000); activity change, % at 57.5 µM; in the data active means activity change below about -50%; inconclusive means mostly about -30% to -49%
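Secreted IL-1B measured by AlphaLISA bead assay after 16 h compound exposure of THP-1 cells; compounds (final up to 57.5 uM) added 1 h before LPS (250 ng/mL) and ATP (1.25 mM) stimulation; lower signal means less secretion.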
HT1080 IDH1KD tx: qHTS for induction of synthetic lethality in tumor cells producing 2HG: qHTS for the HT-1080-IDH1KD cell line. HT-1080 IDH1 knockdown viability, ATP luminescence, 48 h. Potency, µM (series often up to 46.1 µM), for inactives: at the highest dose activity, negative = toxicity, hits mostly cytotoxic. actives 2% (n = 360,000). AID 686971, 2013;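 further: potency means the concentration at half of the fitted maximal effect; 0% = DMSO wells and -100% = cell-free medium wells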
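After a 2 h attachment period, IDH1KD HT-1080 cells took pin-transferred compound for 48 h at 37 °C; ATP-based luminescence after 10 min room-temperature reagent incubation reported viability.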
TDP1 cell noCPT: qHTS for Inhibitors of human tyrosyl-DNA phosphodiesterase 1 (TDP1): qHTS in cells in absence of CPT. DT40 Tdp1-/- hTDP1 cells, no CPT, ATP luminescence, 48 h. Potency, µM (doses to about 46.2 µM), without a hit: at the top dose activity change, negative = growth inhibition, actives largely listed as inhibitors. actives 15% (n = 420,000). AID 686978, 2013; further: potency means the concentration at half of the fitted maximal effect; nearly all actives have a fitted effect of over 55% in size
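Seeded 400 DT40-hTDP1 cells/well (vehicle DMSO, no 20 nM CPT); pinned compounds; ≥48 hr at 37 °C; CellTiter-Glo luminescence as viability measure.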
Numbers without * were called inactive. Unless noted, the call rests on the fitted dose curve; in most records, active means well fitted curve in the direction sought with a large enough effect; inconclusive means small, poorly fitted or top-dose-only effect, or another doubt; inactive means no such curve, though single readings can be large; an effect the other way counts as inactive or inconclusive. Unless noted, on the % scale 0 is the no-effect control and ±100 the full control effect.

For CN(Cc1ccc(Cl)c(Cl)c1)C(C(=O)NC1CC1)c1ccccc1 (centres undefined) the results were 12-LOX inh 29.7%.
Screening O=C(c1cc2ccccc2oc1=O)N1CCN(c2cccc(Cl)c2)CC1 returned 12-LOX inh -1.7%.
For CCCCCCOc1ccccc1C(N)=O the results were TDP1 cell CPT inconclusive and TDP1 cell noCPT 16.4µM*.
For COc1ccc(C2c3[nH]c4ccc(OC)cc4c3CCN2C(=O)Nc2ccccc2)cc1 (centres undefined) the results were 12-LOX inh -12.8%, TDP1 cell CPT 23.1µM* and TDP1 cell noCPT inconclusive.
For O=C(C1CCN(c2ncnc3c2nc2n3CCCCC2)CC1)N1CCCCC1 the results were HT1080-NT tox 4.3%, 12-LOX inh 3.3%, TDP1 cell CPT -33.0%, IL1B secr inh -6.0, HT1080 IDH1KD tx -9.4% and TDP1 cell noCPT inconclusive.
CCCCCOc1ccc(NC(=O)c2cc(SC)ccc2Cl)cc1 was read as HT1080-NT tox 11.6%, 12-LOX inh 16.6%, TDP1 cell CPT 23.1µM*, IL1B secr inh 14.9, HT1080 IDH1KD tx -7.6% and TDP1 cell noCPT 13µM*.
`CCCn1c(C)cc(C(=O)COc2ccc(S(=O)(=O)N(CC)CC)cc2[N+](=O)[O-])c1C` gave HT1080-NT tox -0.7%, 12-LOX inh -4.2%, TDP1 cell CPT 20.6µM*, IL1B secr inh -28.0, HT1080 IDH1KD tx -14.7% and TDP1 cell noCPT 23.1µM*.
`CCN(CCCNC(=O)c1cc2cc3cc(OC)ccc3nc2s1)c1cccc(C)c1` gave 12-LOX inh -10.5%, TDP1 cell CPT -25.8% and TDP1 cell noCPT inconclusive.
Screening Cc1cccc(C)c1NC(=O)CN(CC(=O)Nc1c(C)cccc1C)Cc1nc2ccccc2o1 returned 12-LOX inh 25.7%.
For Cc1ccc(CN2C(=O)C(CC(C)C)Nc3ncnc(N4CCN(c5ccccn5)CC4)c32)cc1 (centres undefined) the results were HT1080-NT tox inconclusive, 12-LOX inh -29.6%, TDP1 cell CPT inconclusive, IL1B secr inh -55.5*, HT1080 IDH1KD tx inconclusive and TDP1 cell noCPT 18.4µM*.
Screening Cc1nc2nc(C)c(CCC(=O)NC(C)c3ccc4c(c3)OCCO4)c(C)n2n1 (centres undefined) returned HT1080-NT tox 21.8%, 12-LOX inh inconclusive, TDP1 cell CPT 1.1%, IL1B secr inh 12.7, HT1080 IDH1KD tx 12.0% and TDP1 cell noCPT 3.6%.
Screening Brc1ccc(-c2nc3ccccn3c2Nc2ccc3c(c2)OCCO3)o1 returned 12-LOX inh -23.6%, TDP1 cell CPT 25.9µM* and TDP1 cell noCPT inconclusive.
For CC(=O)N1c2c(cc(Br)cc2S(=O)(=O)N2CCN(c3ccccc3F)CC2)CC1C (centres undefined) the results were HT1080-NT tox -26.3%, 12-LOX inh 5.9%, TDP1 cell CPT -24.7%, IL1B secr inh -8.6, HT1080 IDH1KD tx -16.0% and TDP1 cell noCPT inconclusive.
Screening NC(=O)COC(=O)c1cc(-c2ccc(-c3ccccc3)cc2)nc2ccccc12 returned 12-LOX inh -1.2%.
For CC(=O)N1CCC(N2CCC3(CC2)CN(Cc2ccccc2)CC3CO)CC1 (centres undefined) the results were 12-LOX inh 61.7%.

Compound activity from PubChem.
